Screening data: PubChem BioAssay, National Center for Advancing Translational Sciences (NCATS)
The list is not random: actives were taken first. Their share in the collection is about 1.4%.
KCNH2 3.1 inh = blocks the human KCNH2 3.1 channel isoform; U2OS KCNH2 3.1, thallium flux FluxOr; stronger effect = lower value; activity change, % (tested at about 1.8 µM); 340,000 compounds, 0.95% hits;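 active means maximum activity change below -70%; inconclusive means maximum activity change from -70% to -50%; inactive means maximum activity change above -50%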;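 further: thallium influx rate constant from kinetic fluorescence after stimulation buffer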
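FluxOr-based Tl+ influx in U2OS cells transduced with KCNH2 3.1 virus; rate constants normalized to DMSO controls.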
KCNH2 WT inh = KCNH2 (human, wildtype) channel inhibition. U2OS, BacMam KCNH2, thallium flux FluxOr; stronger effect = lower value. Q12809. activity change, % at 1.84 µM. 340,000 compounds, 0.37% hits;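 active means maximum activity change below -70%; inconclusive means maximum activity change between -70% and -50%; inactive means maximum activity change above -50%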
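U2OS cells transduced with wild-type KCNH2 virus are loaded with FluxOr dye for 45 min, and thallium flux is measured in kinetic reads before and after stimulation buffer. Rate constants are normalized to DMSO controls.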
EPAC2 antag = blocks human EPAC2 exchange factor | Q8WZA2 | EPAC2 GEF exchange of Rap1B-BODIPY-GDP, fluorescence | Potency, µM (highest dose often 114 µM), most hits filed as inhibitors | 360,000 compounds, 0.18% hits | AID 720708; further: nearly all actives have a fitted effect of over 45% in size
EPAC2 ag = agonists of human EPAC2 (RAPGEF4); Q8WZA2; EPAC2 activation, biochemical qHTS; response scale: 100% = 6.5 mM cAMP response; Potency, µM (titrated, usually from 154 µM), most hits filed as activators; 360,000 compounds, 0.079% hits; AID 720711; further: nearly all actives have a fitted effect of over 50% in size
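Nucleotide exchange monitored as fluorescence drop when BODIPY-GDP leaves Rap1B. Reaction: 100 nM EPAC2, 250 nM RAP1B-BODIPY-GDP, 50 uM GDP, room temperature, kinetic read over 30 min. Activity expressed relative to 6.5 mM cAMP.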
EPAC1 antagonist = EPAC1 (human) antagonism; O95398; 360,000 compounds, 0.14% hits; Potency, µM (doses to about 115 µM), hits mostly inhibitors; EPAC1 GEF assay, Rap1b-BODIPY-GDP exchange fluorescence; further: nearly all actives have a fitted effect of over 50% in size
EPAC1 ag = activates human EPAC1 exchange factor. O95398. EPAC1 agonist qHTS, biochemical assay; response scale: 100% = response to 6.5 mM cAMP. Potency, µM (series often up to 154 µM), usual class: activators. 360,000 compounds, 0.073% hits; further: nearly all actives have a fitted effect of over 60% in size
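Fluorescent GDP-exchange assay: 100 nM EPAC1 with 250 nM Rap1B preloaded with BODIPY-GDP and 50 uM GDP; compounds tested as concentration series, 5 min at room temperature, then read every 5 min for 30 min (ex 480/em 540 nm); normalized to 6.5 mM cAMP.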
Large screens that a line does not name were inactive. Unless noted, the call rests on the fitted dose curve; in most records, active means well fitted curve in the direction sought with a large enough effect; inconclusive means small, poorly fitted or top-dose-only effect, or another doubt; inactive means no such curve, though single readings can be large; an effect the other way counts as inactive or inconclusive.

CCOc1cc(C(=O)N2CCC(CC3CC(c4ccccc4)=NO3)(C(=O)NCc3ccc(OC)cc3)CC2)cc(OCC)c1OCC (stereo not given)	none
O=C(COc1ccc(-c2ccccc2)cc1)N1CCN(S(=O)(=O)Cc2ccccc2)CC1	KCNH2 3.1 inh -75
CCOC(=O)c1nn(-c2ccc(F)cc2)cc1O	none
O=C(CCN1CCN(c2ccccc2)CC1)N/N=C/c1ccc(O)c(O)c1O	EPAC1 antagonist 79µM
O=C(O)c1cn(Cc2ccccc2)nc1-c1cccnc1	none
CCC(Oc1ccccc1)C(=O)N1CCN(C(=O)C(CC)Oc2ccccc2)CC1 (stereo not given)	none
CC(C(=O)Nc1ccc([N+](=O)[O-])cc1)N1CCN(C/C=C/c2ccccc2)CC1 (stereo not given)	KCNH2 WT inh -194
CN(C)c1nc(Cl)nc(N(C#N)CCOc2ccccc2)n1	KCNH2 3.1 inh -83.2
CC1(C(=O)Nc2ccc3c(c2)OCCO3)CN(S(C)(=O)=O)CC(=O)N1CCc1ccccc1F (stereo not given)	none (no result: KCNH2 3.1 inh, KCNH2 WT inh)
Cc1cc(N(C)Cc2ccccc2)nc2cc(O)ccc12	EPAC2 antag inconclusive, EPAC1 antagonist inconclusive
CCn1c(-c2nn(-c3ccccc3)ccc2=O)n[nH]c1=S	KCNH2 WT inh active
CCNc1nc(NCC)nc(N(C#N)CCOc2ccccc2)n1	none
O=C(NC(CC(=O)N1CCCC(C(F)(F)F)C1)c1ccccc1)c1ccccc1Cl (stereo not given)	none
COc1ccc(C(=O)C(C)[n+]2ccc(C)c3ccccc32)cc1[N+](=O)[O-] (stereo not given)	KCNH2 WT inh -140
Cc1ccc(C)c(CNc2ccc(S(=O)(=O)N3CCCCC3)cc2)c1	KCNH2 3.1 inh -100, KCNH2 WT inh -155
Cc1ccc(N(CC(=O)NC2CC2)S(=O)(=O)c2ccccc2)c(C)c1	none
COc1cc(SC)ccc1C(=O)Nc1ccc(C)cc1C	KCNH2 3.1 inh -82
COc1cccc(CN(C)C(=O)c2cccc(S(=O)(=O)N3CCN(c4ccc(F)cc4)CC3)c2)c1OC	KCNH2 3.1 inh -159
CC1CCCN(C(=O)c2ccc([N+](=O)[O-])o2)C1 (stereo not given)	none
CC(C)(C)OC(=O)Nc1ccccc1-n1nnnc1C(C(=O)c1ccc(F)cc1)N1CCN(c2ccccn2)CC1 (stereo not given)	none (no result: KCNH2 3.1 inh, KCNH2 WT inh)
O=C(NCC1CCCO1)c1cncc(Br)c1 (stereo not given)	KCNH2 3.1 inh -145
CC(=O)c1cc(CN2CCC(N3CCC(C(=O)NC(C)C)CC3)CC2)cs1	none
O=C(c1ccc(Cl)cc1)C1CCCN(Cc2cnn(-c3ccccc3)c2)C1 (stereo not given)	KCNH2 3.1 inh -88, KCNH2 WT inh -78, EPAC1 antagonist inconclusive
Cc1ccc(C)c(S(=O)(=O)N2CCN(C(=O)c3cccnc3)CC2)c1	none
CCOc1ccc(CN(C)CC(=O)c2c(N)n(Cc3ccccc3)c(=O)n(CC)c2=O)cc1OC	KCNH2 3.1 inh -101.0, KCNH2 WT inh -117.3
Cc1ccccc1NC(=O)CSc1nc(N)c(C#N)c(-c2cccs2)c1C#N	none
C=CCOc1ccc(CNCC2CCCO2)cc1 (stereo not given)	none
O=C(CCc1nnc(CCCc2ccccc2)o1)NCCc1ccccc1	none
CCN(CC)c1ccc2cc(-c3nc4ccccc4[nH]3)c(=O)oc2c1	KCNH2 3.1 inh -112, KCNH2 WT inh -93, EPAC1 ag inconclusive
COc1ccc(/C=C(\NC(=O)c2ccc([N+](=O)[O-])cc2)C(=O)NCCN2CCOCC2)cc1	KCNH2 3.1 inh -78, KCNH2 WT inh -118
CCC1CCCCN1CCCNC(=O)c1ccc(CS(=O)(=O)Cc2ccccc2F)o1 (stereo not given)	EPAC2 antag 22µM
CC(C)NC(=O)C1C(c2ccc(C(F)(F)F)cc2)=Nc2ccccc2N1C(=O)c1cccc(C(F)(F)F)c1 (stereo not given)	none (no result: KCNH2 3.1 inh, KCNH2 WT inh)
Cc1onc(-c2c(Cl)cccc2Cl)c1COC(=O)c1ccc(Cl)cc1	EPAC2 antag 3.5µM
COc1cc(OC)cc(-c2c(Sc3ccccc3)c3cc(-c4ccc(SC)cc4)ccc3n2C)c1	none (no result: KCNH2 3.1 inh, KCNH2 WT inh)
CC(C)C[C@@H](COCc1cccc(Cl)c1)N1CCN(C(=O)c2ccc(C(F)(F)F)cc2)CCC1=O	EPAC1 antagonist inconclusive (no result: KCNH2 3.1 inh, KCNH2 WT inh)
O=C(Cn1sc2ccccc2c1=O)NC12CC3CC(CC(C3)C1)C2	none
CCN(CC)c1ccc(S(=O)(=O)N2CCOCC2)cc1NC(=O)c1cc(=O)c2ccccc2o1	KCNH2 3.1 inh -74
COc1ccc(C2CC(c3cccs3)=NN2C(=O)CCCC(=O)O)cc1OC (stereo not given)	none
Clc1cccc(CNCCCSc2ncccn2)c1Cl	KCNH2 3.1 inh -94.2
CCCCCNC(=O)C(c1cc2ccccc2o1)n1c(=O)c(-c2ccco2)nc2ccccc21 (stereo not given)	EPAC2 antag inconclusive, EPAC1 antagonist 56µM (no result: KCNH2 3.1 inh, KCNH2 WT inh)
CC(C)NC(=O)C1CCN(C2CCN(Cc3nc4ccccc4s3)CC2)CC1	KCNH2 3.1 inh -118.1
O=c1c2cn[nH]c2nc(SCc2c(F)cccc2F)n1-c1ccc(Cl)cc1	KCNH2 WT inh -230
CCn1cc(S(=O)(=O)CC(=O)Nc2cc(C)ccc2C)c2ccccc21	KCNH2 3.1 inh -117.5
Cc1ccc(S(=O)(=O)c2ccsc2NC(=O)c2ccccc2)cc1	none (no result: KCNH2 3.1 inh)
Cc1cc(C)c2c(n1)SCC(=O)N2CC(=O)Nc1ccc(C)c(C)c1	KCNH2 3.1 inh -130.2
Cc1c(NC(=O)C(C)OC(=O)/C=C/c2ccc3c(c2)OCO3)c(=O)n(-c2ccccc2)n1C (stereo not given)	none
C(#CC12CC3CC(CC(C3)C1)C2)CN1CCOCC1	KCNH2 WT inh -102.8
CN(C)c1ccc(C=c2c3ccccc3n3c2c2ccccc2[n+]3C)cc1	EPAC2 antag 45µM, EPAC2 ag inconclusive, EPAC1 antagonist 50µM
OCC1(Cc2ccc(Cl)cc2)CCN(CC2CC=CCC2)CC1 (stereo not given)	KCNH2 3.1 inh -72
CCN(CC)CCN(C(=O)/C=C/c1cccs1)c1nc2ccc(Cl)cc2s1	KCNH2 3.1 inh -100, KCNH2 WT inh -149
